Measured values published in ChEMBL document CHEMBL3988442, “University of Dundee, Small-Polar-MMV Screening Library” (2021).
For some assays here: Entries with a potency or affinity are not part of this list.

How the values were obtained:
Set-up in all cases: scale not given: direction of the effect not stated beside the values
[1] = biological target: Protein translocase subunit SecA (Escherichia coli (strain K12)) (UniProt P10408); assay: Assay to Identify E. coli SecA ATPase Inhibitors; assay type: functional; settings: 30 µM
Sequence of Protein translocase subunit SecA (Escherichia coli (strain K12)) (P10408 whole entry): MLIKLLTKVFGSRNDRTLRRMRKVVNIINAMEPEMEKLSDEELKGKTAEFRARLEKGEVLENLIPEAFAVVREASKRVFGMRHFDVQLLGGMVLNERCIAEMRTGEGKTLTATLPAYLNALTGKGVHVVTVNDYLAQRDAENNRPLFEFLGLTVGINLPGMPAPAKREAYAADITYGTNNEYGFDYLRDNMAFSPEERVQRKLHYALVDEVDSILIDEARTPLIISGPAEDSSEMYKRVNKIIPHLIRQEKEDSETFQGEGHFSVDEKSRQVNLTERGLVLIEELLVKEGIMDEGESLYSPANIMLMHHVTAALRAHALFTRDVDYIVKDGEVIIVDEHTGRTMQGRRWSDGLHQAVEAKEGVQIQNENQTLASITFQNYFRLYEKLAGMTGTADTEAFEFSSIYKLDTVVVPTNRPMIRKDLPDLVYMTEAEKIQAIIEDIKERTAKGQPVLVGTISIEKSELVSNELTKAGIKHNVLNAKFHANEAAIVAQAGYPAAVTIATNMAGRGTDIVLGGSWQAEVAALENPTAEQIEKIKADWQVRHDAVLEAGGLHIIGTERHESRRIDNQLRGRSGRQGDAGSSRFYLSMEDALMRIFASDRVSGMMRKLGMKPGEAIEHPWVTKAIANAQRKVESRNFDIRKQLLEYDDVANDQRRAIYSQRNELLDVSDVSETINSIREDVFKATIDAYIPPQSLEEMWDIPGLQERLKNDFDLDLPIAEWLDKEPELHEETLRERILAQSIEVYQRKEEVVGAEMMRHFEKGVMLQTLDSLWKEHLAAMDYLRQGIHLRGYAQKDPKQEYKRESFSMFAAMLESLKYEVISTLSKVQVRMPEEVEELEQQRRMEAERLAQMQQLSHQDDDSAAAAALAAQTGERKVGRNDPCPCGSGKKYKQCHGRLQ

[2] = biological target: T1, Ubiquitin-activating enzyme e1, putative (Leishmania donovani (strain BPK282A1)) (UniProt E9BSI1); assay: Leishmania donovani Ubiquitin Activating Enzyme (LdE1); assay type: functional; settings: 30 µM
T1 sequence (whole entry): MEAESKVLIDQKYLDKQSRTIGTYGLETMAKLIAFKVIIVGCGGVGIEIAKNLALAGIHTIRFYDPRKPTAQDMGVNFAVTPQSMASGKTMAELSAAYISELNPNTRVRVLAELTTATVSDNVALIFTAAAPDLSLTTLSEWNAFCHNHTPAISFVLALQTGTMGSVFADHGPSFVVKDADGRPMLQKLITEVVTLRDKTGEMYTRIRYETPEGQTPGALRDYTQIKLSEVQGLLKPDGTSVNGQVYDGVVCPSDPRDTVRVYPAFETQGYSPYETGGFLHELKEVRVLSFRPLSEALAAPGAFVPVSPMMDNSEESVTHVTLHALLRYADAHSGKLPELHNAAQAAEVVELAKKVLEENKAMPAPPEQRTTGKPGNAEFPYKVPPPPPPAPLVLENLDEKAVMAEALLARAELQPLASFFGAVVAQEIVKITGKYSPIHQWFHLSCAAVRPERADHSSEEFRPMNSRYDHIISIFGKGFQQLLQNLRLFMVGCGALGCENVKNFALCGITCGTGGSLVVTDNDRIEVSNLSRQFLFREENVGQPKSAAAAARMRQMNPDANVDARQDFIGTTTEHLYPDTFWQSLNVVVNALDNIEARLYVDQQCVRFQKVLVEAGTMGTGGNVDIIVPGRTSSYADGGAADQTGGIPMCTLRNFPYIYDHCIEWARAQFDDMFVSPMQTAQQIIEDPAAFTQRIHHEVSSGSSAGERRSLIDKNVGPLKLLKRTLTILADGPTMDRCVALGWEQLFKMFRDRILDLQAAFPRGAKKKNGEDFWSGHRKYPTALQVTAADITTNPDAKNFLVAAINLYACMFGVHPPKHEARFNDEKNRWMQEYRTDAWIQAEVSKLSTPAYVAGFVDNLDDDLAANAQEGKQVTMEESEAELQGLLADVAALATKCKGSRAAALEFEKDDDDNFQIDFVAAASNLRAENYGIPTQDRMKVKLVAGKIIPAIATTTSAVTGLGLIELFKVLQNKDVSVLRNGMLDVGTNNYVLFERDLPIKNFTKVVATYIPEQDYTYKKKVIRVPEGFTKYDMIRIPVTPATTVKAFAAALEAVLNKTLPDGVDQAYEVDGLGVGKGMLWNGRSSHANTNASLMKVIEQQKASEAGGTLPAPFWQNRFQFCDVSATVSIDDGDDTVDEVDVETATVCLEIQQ

[3] = biological target: AMP-activated protein kinase, AMPK (Homo sapiens) (UniProt P54646+O43741+P54619+Q9UGJ0+Q9Y478+Q13131+Q9UGI9); assay: AMP-dependent Kinase enzyme assay. An in vitro enzyme assay that detects ADP turnover that is directly proportional to AMPK activity. This uses naive AMPK that is activated during the assay with MK-8722; assay type: functional; settings: 30 µM
[4] = biological target: Sialic acid-binding Ig-like lectin 9 (Homo sapiens) (UniProt Q9Y336); assay: Hs-Siglec9 ALPHAscreen SOP 20170721; settings: 10 µM
Sequence of Sialic acid-binding Ig-like lectin 9 (Homo sapiens) (Q9Y336 whole entry): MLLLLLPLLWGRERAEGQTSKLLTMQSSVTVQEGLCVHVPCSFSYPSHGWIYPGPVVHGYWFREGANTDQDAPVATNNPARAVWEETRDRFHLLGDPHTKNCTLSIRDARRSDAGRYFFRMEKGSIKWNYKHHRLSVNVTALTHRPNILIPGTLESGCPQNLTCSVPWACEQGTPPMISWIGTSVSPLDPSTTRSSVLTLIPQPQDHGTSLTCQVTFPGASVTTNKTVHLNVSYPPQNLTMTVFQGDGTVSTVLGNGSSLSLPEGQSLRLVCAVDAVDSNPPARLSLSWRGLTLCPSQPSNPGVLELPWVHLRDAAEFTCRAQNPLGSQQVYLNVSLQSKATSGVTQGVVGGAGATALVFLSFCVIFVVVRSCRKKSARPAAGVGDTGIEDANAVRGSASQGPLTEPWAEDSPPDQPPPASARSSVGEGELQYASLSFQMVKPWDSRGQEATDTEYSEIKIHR

[5] = tested on: Trypanosoma cruzi; assay: Trypanosoma cruzi phosphomannomutase and mannose-1-phosphate guanylyltransferase assay; assay type: functional; settings: 10 µM
[6] = biological target: T2, Arginase-2, mitochondrial (Homo sapiens) (UniProt P78540); assay: in vitro enzyme assay to detect the production of urea directly proportional to the activity of Arginase II; assay type: functional; settings: 33.3 µM; further: in the data most compounds retested in dose-response had high values
T2 sequence (whole entry): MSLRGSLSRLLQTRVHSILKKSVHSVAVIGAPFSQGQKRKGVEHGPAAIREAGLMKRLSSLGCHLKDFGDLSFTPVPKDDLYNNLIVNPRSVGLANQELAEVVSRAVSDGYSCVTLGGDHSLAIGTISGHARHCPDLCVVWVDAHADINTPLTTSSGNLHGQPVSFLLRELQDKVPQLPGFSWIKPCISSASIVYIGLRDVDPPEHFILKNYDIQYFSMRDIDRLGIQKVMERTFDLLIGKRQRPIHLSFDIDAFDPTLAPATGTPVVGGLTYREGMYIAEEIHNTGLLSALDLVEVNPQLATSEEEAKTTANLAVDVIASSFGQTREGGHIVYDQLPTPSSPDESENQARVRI

[7] = biological target: T3, Proteasome subunit beta (Trypanosoma cruzi) (UniProt O96673); assay: Trypanosoma cruzi proteasome chymotrypsin-like activity (TcProtChymo) assay.; further: in the data most compounds retested in dose-response had high values; assay type: functional; settings: 9.37 µM
T3 sequence (whole entry): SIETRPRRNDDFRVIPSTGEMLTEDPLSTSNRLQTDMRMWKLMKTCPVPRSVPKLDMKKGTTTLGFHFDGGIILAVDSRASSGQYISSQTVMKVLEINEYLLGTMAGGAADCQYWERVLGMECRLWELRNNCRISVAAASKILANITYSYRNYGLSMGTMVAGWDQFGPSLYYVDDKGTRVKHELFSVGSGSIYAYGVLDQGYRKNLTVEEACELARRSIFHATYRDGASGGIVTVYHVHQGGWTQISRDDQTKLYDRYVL

[8] = species: Homo sapiens; assay: To identify inhibition of the IFN signalling (Jak-Stat) pathway via expression of an eGFP reporter gene under the control of an IFN-stimulated response element (ISRE) containing MxA promoter.; assay type: functional; settings: 30 µM
[9] = biological target: T4, Tyrosyl-tRNA synthetase, putative (Trypanosoma cruzi (strain CL Brener)) (UniProt Q4DSP6); assay: Trypanosoma cruzi tyrosyl tRNA synthetase (TcYRS) _High Tyrosine SOP; assay type: functional; settings: 30 µM; further: in the data most compounds retested in dose-response had high values
T4 sequence (whole entry): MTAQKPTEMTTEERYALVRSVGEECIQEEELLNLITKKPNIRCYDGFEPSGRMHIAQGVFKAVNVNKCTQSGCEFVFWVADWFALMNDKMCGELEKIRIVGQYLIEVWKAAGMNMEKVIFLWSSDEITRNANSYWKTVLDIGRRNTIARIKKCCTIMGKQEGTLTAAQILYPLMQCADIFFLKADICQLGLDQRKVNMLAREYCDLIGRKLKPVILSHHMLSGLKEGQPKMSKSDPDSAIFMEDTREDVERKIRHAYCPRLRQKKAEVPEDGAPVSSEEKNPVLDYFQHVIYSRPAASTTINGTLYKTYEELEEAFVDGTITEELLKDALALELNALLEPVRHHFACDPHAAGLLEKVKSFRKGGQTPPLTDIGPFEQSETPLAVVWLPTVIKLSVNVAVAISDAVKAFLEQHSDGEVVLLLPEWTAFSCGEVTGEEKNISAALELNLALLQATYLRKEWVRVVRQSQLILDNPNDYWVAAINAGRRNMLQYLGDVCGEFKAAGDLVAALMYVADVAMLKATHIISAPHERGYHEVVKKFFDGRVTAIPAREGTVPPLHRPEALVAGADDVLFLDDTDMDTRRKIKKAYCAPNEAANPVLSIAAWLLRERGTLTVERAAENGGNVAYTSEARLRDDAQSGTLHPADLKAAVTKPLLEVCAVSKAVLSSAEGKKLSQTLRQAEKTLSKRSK

[10] = biological target: T4, Tyrosyl-tRNA synthetase, putative (Trypanosoma cruzi (strain CL Brener)); assay: Trypanosoma cruzi tyrosyl tRNA synthetase (TcYRS) SOP; assay type: functional; settings: 30 µM
[11] = biological target: Chromo domain-containing protein 1 (Saccharomyces cerevisiae (strain ATCC 204508 / S288c) (Baker's yeast)) (UniProt P32657); assay: ScCHD-1 Enzyme Inhibition Assay; assay type: functional; settings: 30 µM; further: in the data most compounds retested in dose-response had high values
Sequence of Chromo domain-containing protein 1 (Saccharomyces cerevisiae (strain ATCC 204508 / S288c) (Baker's yeast)) (P32657 whole entry, the tested form may be a part): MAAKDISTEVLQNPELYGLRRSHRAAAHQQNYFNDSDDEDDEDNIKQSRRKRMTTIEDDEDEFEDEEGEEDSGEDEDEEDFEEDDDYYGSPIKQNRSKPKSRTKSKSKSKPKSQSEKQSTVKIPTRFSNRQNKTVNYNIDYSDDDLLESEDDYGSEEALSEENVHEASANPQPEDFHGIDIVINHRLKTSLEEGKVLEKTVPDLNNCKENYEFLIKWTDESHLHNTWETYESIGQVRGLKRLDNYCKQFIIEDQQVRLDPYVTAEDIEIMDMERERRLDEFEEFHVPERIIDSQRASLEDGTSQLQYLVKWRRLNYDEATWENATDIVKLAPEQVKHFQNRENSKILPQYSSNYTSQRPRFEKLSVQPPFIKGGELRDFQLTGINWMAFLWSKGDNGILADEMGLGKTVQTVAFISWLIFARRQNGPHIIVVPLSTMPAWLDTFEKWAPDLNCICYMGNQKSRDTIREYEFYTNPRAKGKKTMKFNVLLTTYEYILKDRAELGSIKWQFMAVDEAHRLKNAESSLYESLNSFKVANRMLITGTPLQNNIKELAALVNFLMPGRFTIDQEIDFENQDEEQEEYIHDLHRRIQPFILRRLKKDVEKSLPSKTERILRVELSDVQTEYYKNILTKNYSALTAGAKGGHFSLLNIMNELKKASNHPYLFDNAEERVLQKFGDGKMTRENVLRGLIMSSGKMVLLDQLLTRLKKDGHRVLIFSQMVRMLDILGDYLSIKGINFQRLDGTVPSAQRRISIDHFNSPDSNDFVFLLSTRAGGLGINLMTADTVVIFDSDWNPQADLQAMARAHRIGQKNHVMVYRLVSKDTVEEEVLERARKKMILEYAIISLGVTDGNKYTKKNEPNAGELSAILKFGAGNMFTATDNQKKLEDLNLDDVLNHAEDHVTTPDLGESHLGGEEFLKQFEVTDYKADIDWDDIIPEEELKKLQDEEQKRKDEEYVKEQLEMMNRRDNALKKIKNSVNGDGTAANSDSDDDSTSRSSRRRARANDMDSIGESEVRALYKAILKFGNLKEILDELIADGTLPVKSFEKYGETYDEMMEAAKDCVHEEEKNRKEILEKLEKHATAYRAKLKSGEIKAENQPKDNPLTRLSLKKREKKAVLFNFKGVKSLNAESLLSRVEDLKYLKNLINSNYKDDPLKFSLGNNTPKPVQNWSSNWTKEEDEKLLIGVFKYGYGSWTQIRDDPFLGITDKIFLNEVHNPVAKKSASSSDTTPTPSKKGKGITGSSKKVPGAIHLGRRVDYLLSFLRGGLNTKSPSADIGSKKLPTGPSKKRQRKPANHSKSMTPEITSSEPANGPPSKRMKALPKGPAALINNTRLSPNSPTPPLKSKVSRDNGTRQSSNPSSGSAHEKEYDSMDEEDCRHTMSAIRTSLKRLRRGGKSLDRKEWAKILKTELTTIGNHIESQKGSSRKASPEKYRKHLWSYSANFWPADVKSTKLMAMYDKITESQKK

## O=C(c1ccc(Br)s1)N1CCN(Cc2ccc(OC(F)(F)F)cc2)CC1
[1]
  Percent Effect: -0.131%
[2]
  Percent Effect: -13.7%
[3]
  Percent Effect: 41.1%
[4]
  Percent Effect: 2.45%
[5]
  Percent Effect: -3.72%
[6]
  Percent Effect: -1.82%
[7]
  Percent Effect: 19%
[8]
  Percent Effect: 8.24%
[9]
  Percent Effect: 1.07%
[10]
  Percent Effect: -2.5%
[11]
  Percent Effect: -11.7%

## Cc1ccc(NC2CCN(C(=O)c3cc[nH]n3)CC2)nn1
[1]
  Percent Effect: -0.868%
[2]
  Percent Effect: 0%
[3]
  Percent Effect: 8.84%
[4]
  Percent Effect: 3.52%
[5]
  Percent Effect: -3.01%
[6]
  Percent Effect: 1.53%
[7]
  Percent Effect: 10.7%
[8]
  Percent Effect: -13.4%
[9]
  Percent Effect: -0.49%
[10]
  Percent Effect: -2.44%
[11]
  Percent Effect: 7.64%

## O=C(NCCc1nnc2n1CCC2)NCC1(c2cccc(F)c2)CC1
[1]
  Percent Effect: -7.67%
[2]
  Percent Effect: -5.26%
[3]
  Percent Effect: 5.7%
[4]
  Percent Effect: -1.62%
[5]
  Percent Effect: 2.43%
[6]
  Percent Effect: 0%
[7]
  Percent Effect: -1.44%
[8]
  Percent Effect: -9.73%
[9]
  Percent Effect: 2.13%
[10]
  Percent Effect: 5.2%
[11]
  Percent Effect: 1.42%

## Cc1noc(NC(=O)c2ccc(Br)cc2)n1
[1]
  Percent Effect: -5.08%
[2]
  Percent Effect: 26.3%
[3]
  Percent Effect: -4.88%
[4]
  Percent Effect: 4.49%
[5]
  Percent Effect: 6.44%
[6]
  Percent Effect: 1.44%
[7]
  Percent Effect: 16.3%
[8]
  Percent Effect: 70%
[9]
  Percent Effect: 8.37%
[10]
  Percent Effect: 28.4%
[11]
  Percent Effect: -5.14%

## Cc1cnn(CC2CCCCN2Cc2noc(C3CC3)n2)c1 (stereo not given)
[1]
  Percent Effect: -2.92%
[2]
  Percent Effect: 5.26%
[3]
  Percent Effect: 2.62%
[4]
  Percent Effect: 2.92%
[5]
  Percent Effect: 0%
[6]
  Percent Effect: 1.53%
[7]
  Percent Effect: 9.86%
[8]
  Percent Effect: 14.8%
[9]
  Percent Effect: 7.35%
[10]
  Percent Effect: 9.76%
[11]
  Percent Effect: -5.92%

## CN(C)C[C@H]1OC[C@@H]2CCN(C(=O)c3cccn3C)C[C@@H]21
[1]
  Percent Effect: -3.89%
[2]
  Percent Effect: 0%
[3]
  Percent Effect: -8%
[4]
  Percent Effect: 19.3%
[5]
  Percent Effect: 4.59%
[6]
  Percent Effect: 9.18%
[7]
  Percent Effect: 6.44%
[8]
  Percent Effect: 4.8%
[9]
  Percent Effect: 6.45%
[10]
  Percent Effect: 13.6%
[11]
  Percent Effect: -6.04%

## CCn1nc(C)c(CCn2ccnc2-c2cc3n(n2)CCCNC3)c1C
[1]
  Percent Effect: -3.39%
[2]
  Percent Effect: 2.67%
[3]
  Percent Effect: 0.691%
[4]
  Percent Effect: 0.912%
[5]
  Percent Effect: -3.02%
[6]
  Percent Effect: 4.17%
[7]
  Percent Effect: 8.2%
[8]
  Percent Effect: 12.4%
[9]
  Percent Effect: 2.73%
[10]
  Percent Effect: 8.64%
[11]
  Percent Effect: -6.3%

## CSCC(C)(O)CNC(=O)c1ccc(Br)cc1F (stereo not given)
[1]
  Percent Effect: -7.07%
[2]
  Percent Effect: 2.7%
[3]
  Percent Effect: -0.438%
[4]
  Percent Effect: 0.101%
[5]
  Percent Effect: 2.25%
[6]
  Percent Effect: 3.23%
[7]
  Percent Effect: 2.15%
[8]
  Percent Effect: -2.21%
[9]
  Percent Effect: 3.23%
[10]
  Percent Effect: 6.17%
[11]
  Percent Effect: -3.6%

## O=S(=O)(NCC1CCOc2ccccc2C1)N1CCOCC1 (stereo not given)
[1]
  Percent Effect: -5.96%
[2]
  Percent Effect: 15.6%
[3]
  Percent Effect: 1.72%
[4]
  Percent Effect: 13.8%
[5]
  Percent Effect: 3.83%
[6]
  Percent Effect: -1.38%
[7]
  Percent Effect: 11.8%
[8]
  Percent Effect: 6.21%
[9]
  Percent Effect: 3.23%
[10]
  Percent Effect: 13.6%
[11]
  Percent Effect: 1.35%

## Cc1cnn(CC2CCCN2Cc2nccn2C)c1 (stereo not given)
[1]
  Percent Effect: -3.05%
[2]
  Percent Effect: -16.5%
[3]
  Percent Effect: -3.78%
[4]
  Percent Effect: -0.409%
[5]
  Percent Effect: 3.59%
[6]
  Percent Effect: 1.5%
[7]
  Percent Effect: 3.94%
[8]
  Percent Effect: 4.67%
[9]
  Percent Effect: 4.17%
[10]
  Percent Effect: 5.06%
[11]
  Percent Effect: -13.2%
